Data published in article PMC13494018.

B1: design_605_6ebdab39-eaab-4492-afcb-164e20c3b25e_1234_dldesign_0_cycle1_af2pred (protein)
chain: SGVKETAIEVAEDAKKAAEEAEKLAKEKPEFAKELKKVAEKAKKAAKKALEGAKKSEEEARKATAEAATALALAENVIDTVKLA
B2: design_605_6ebdab39-eaab-4492-afcb-164e20c3b25e_2478_dldesign_0_cycle1_af2pred (protein)
chain: SAAAEAARKAEAKKAADEYYAKGEEYYQKALDDPKNAKKYLQKAYSYYLLAAQAYEIAGDKEKAKEAEEKADKAAEA
B3: design_605_6ebdab39-eaab-4492-afcb-164e20c3b25e_1941_dldesign_0_cycle1_af2pred (protein)
chain: AAAEEKAAEEEMKKLGEKNVEKVKKAAKKGAEEAEKAVKEAFKDFEKAAKTPASINVGQKAREEMLGIAAEARIKE
B4: design_605_6ebdab39-eaab-4492-afcb-164e20c3b25e_768_dldesign_0_cycle1_af2pred (protein)
chain: DIAKLAEKAAKALKKAAEEGLEALAKAAALVQEARAEAKFKGLKEVAELLEKALKLAREAGKTEDEEERKALAEKAAKYAEEAAKKAK
B5: design_605_6ebdab39-eaab-4492-afcb-164e20c3b25e_1415_dldesign_0_cycle1_af2pred (protein)
chain: AAKLEAKMKAMDMAVEAGEADAEDEEKGKEKLEELKKMVEEIAKEIGEEAGESAWRIAMDVYEHTVKMKK
B6: design_605_6ebdab39-eaab-4492-afcb-164e20c3b25e_2056_dldesign_0_cycle1_af2pred (protein)
chain: MKEELLKISEESHQAAAEAQFLAAKNPSVKPLAEEAKKHAKKSIEAAKEGDLEKAKEHYKKVLELKEKAKKE
B7: design_605_6ebdab39-eaab-4492-afcb-164e20c3b25e_1749_dldesign_0_cycle1_af2pred (protein)
chain: MTPEELRKAEVEALIKKASEAMGEARFYANYAKLTGDKEAAKKAAEAAKKAIEYLTAAAALSTDPAVKARAKAAAERAKKLAKEALE
B8: design_605_6ebdab39-eaab-4492-afcb-164e20c3b25e_2390_dldesign_0_cycle1_af2pred (protein)
chain: AAEKLKEKVEKIKKEAEEKAKKAKTKEEAAKIYREGAEKIRKLATEALKKDPSVEPAVKYGSKVAAELREKAAELDVLANRE
B9: design_605_6ebdab39-eaab-4492-afcb-164e20c3b25e_1965_dldesign_0_cycle1_af2pred (protein)
chain: VAKSYAEAAKDYTAATEAFTTAATLGADAGVATAKAKLDPGLASIVSTTIKANDAAARAAGAKRWAKRAEKYKAAAEKAAA
B10: design_605_6ebdab39-eaab-4492-afcb-164e20c3b25e_1733_dldesign_0_cycle1_af2pred (protein)
chain: AAEKGKNLAESVKLFSEQALENGKKLGAEALKEAAKRIKKRGDKAVTTIAKDPSAAPYAKEAEAITKDYIKKAEEAAKKAK
B11: design_605_6ebdab39-eaab-4492-afcb-164e20c3b25e_2126_dldesign_0_cycle1_af2pred (protein)
chain: DELEKYKKEAKEAAKEAIKEAKELGKLIGDEKWAKANQEKIKKIEEKAQKSKDAEVAKKYAEELKKAKEKLKKIKKRAKEALE
B12: design_605_6ebdab39-eaab-4492-afcb-164e20c3b25e_1459_dldesign_0_cycle1_af2pred (protein)
chain: AAEEARKKKLEEFAKKAKEAAKKFSPEYAKKAKEAAKLYEQGKTATPAEAAALAQKARQLLAEAEYEDKK
B13: design_605_6ebdab39-eaab-4492-afcb-164e20c3b25e_1516_dldesign_0_cycle1_af2pred (protein)
chain: EKEKEAKEIIEKARKALKEARKKLKAKGATPEQAKKMQEARELAAEADYLAKKDPKKGKEIAEKAIELAKKAAE
B14: design_605_6ebdab39-eaab-4492-afcb-164e20c3b25e_2348_dldesign_0_cycle1_af2pred (protein)
chain: DPALEEAKKHAEELAAKLSPDLAKEFKEFADFVLANAEKVITANKDNPEKRKEAGEQAKKVISSAAEAAIKLDK
B15: design_605_6ebdab39-eaab-4492-afcb-164e20c3b25e_1473_dldesign_0_cycle1_af2pred (protein)
chain: AKEILDAQMKILDAANEAEKVDPELGKEIREKYKKVAEEGKKLSPEEALKALKAMAEEAEKKAKEAKKEAEKKKLE
B16: design_605_6ebdab39-eaab-4492-afcb-164e20c3b25e_2465_dldesign_0_cycle1_af2pred (protein)
chain: AKKLQEAADEANKAFALLAKAAKAHPEIKEEALAAKKAALTMLEGKNAKEAAKAAKEKLKAAAQKAPEVAAEMAAAMKAVDKMLEL
B17: design_605_6ebdab39-eaab-4492-afcb-164e20c3b25e_2239_dldesign_0_cycle1_af2pred (protein)
chain: GEKEKYAEEIKKIAKELKALGTPEGEKGAKVAERLSKQAKKTKKAEHAKGYLDIAKDIEKQAKALIAAKQ
B18: design_605_6ebdab39-eaab-4492-afcb-164e20c3b25e_1408_dldesign_0_cycle1_af2pred (protein)
chain: AEEEEKIKKKAKEIVDTIVKAAKEGLEKARKTAAELAKKYGMKTEDAALVRSLAVKTAKEGGKYYEDAVEAAVEGIKE
B19: design_605_6ebdab39-eaab-4492-afcb-164e20c3b25e_2341_dldesign_0_cycle1_af2pred (protein)
chain: LTDEELKEIAKKVAEEAGEKALKLLREGKSIMEAADAADELVKTVEFLPQEYFLYAAKLAAEKVAEAGREVIEERKREEA
B20: design_605_6ebdab39-eaab-4492-afcb-164e20c3b25e_1837_dldesign_0_cycle1_af2pred (protein)
chain: MDKEKIKKKLYKELSEAAKKGAMAVFDVVDKAYDEGTAELAKEAAEEVAKETTPEEAKAMRAGARYLEAATA
B21: design_605_6ebdab39-eaab-4492-afcb-164e20c3b25e_1481_dldesign_0_cycle1_af2pred (protein)
chain: SEVEEAIKKIKDTAAKATAAAIAAAAVDPTLGANVAADGQAKLTELAWEYSKKYPEHKEEIEKTRKEERKAMRDAVGAAIAAVA
B22: design_605_6ebdab39-eaab-4492-afcb-164e20c3b25e_1027_dldesign_0_cycle1_af2pred (protein)
chain: ALEEAKKKIEEAEKRASKRLDEVAAKVSPEEAKKLEEAKKELKEKTEKAKKLSPEEAIKLAAEAAAKAYEAAAEARAKE
B23: design_605_6ebdab39-eaab-4492-afcb-164e20c3b25e_799_dldesign_0_cycle1_af2pred (protein)
chain: GEKEKLKKEAEELEKKAKELEKKAEEKFKKNIKKGSKALSYVEQAKNAAKVAKKYAEEGKVEEAKKALEKAKEYLKKAKEYVEE
B24: design_605_6ebdab39-eaab-4492-afcb-164e20c3b25e_1133_dldesign_0_cycle1_af2pred (protein)
chain: NAAEIAAAKAALAEARAAFEAAGAALVAADPSYAPQVAKALARIDKLEADGKANPALAAEYYQLATDIAEDQAANAKKLLAAIT
B25: design_605_6ebdab39-eaab-4492-afcb-164e20c3b25e_1054_dldesign_0_cycle1_af2pred (protein)
chain: DVTEKAKKAAEEALKADAETAAKLLSEAAKLAVEAGDSEGMHIIRQAISEMDFAGKKEGAAKARAAAAAAVRARQAALAA
B26: design_605_6ebdab39-eaab-4492-afcb-164e20c3b25e_778_dldesign_0_cycle1_af2pred (protein)
chain: EVKELIKKAKELIEKAEKLTKSGEKLEEGEKAAEEAKKVVEEAKKVAKDSTPEEKFAVAEALAELRNVEREIKKAKEEK
B27: design_605_6ebdab39-eaab-4492-afcb-164e20c3b25e_858_dldesign_0_cycle1_af2pred (protein)
chain: ALEEFKKLLQKLIDLTAAVPEAAKAREELENGTPREALKAAIKAAKAKAAADPSVAPELEKLVHELSQAAAEAELELKK
B28: design_605_6ebdab39-eaab-4492-afcb-164e20c3b25e_2228_dldesign_0_cycle1_af2pred (protein)
chain: SALAERARALRAAARAEAAADPENAAAIARAGARELRALYRENRDRITPEERATISAAAADLYELAAEAEAE
B29: design_605_6ebdab39-eaab-4492-afcb-164e20c3b25e_2016_dldesign_0_cycle1_af2pred (protein)
chain: KAEEEAKKAVEFLLALGKEHPAGAEYAEKAAKAIENGEDIGTAMAYAWAAGQAVGDAALADKAMDKVAEAHMARK
B30: design_605_6ebdab39-eaab-4492-afcb-164e20c3b25e_2187_dldesign_0_cycle1_af2pred (protein)
chain: SAAKEEAKKEAEKLKEKVKKLKKELEENKDNKEKAKKIAKEAREVIREARELGKKYASFKEVHKELSEAAAEAAEVRAEADLYAS
B31: design_605_6ebdab39-eaab-4492-afcb-164e20c3b25e_1493_dldesign_0_cycle1_af2pred (protein)
chain: TIEKNVALAEKLAERAKEVAKKAAADPNKKEAAKLAKKAAELAKEAAALAKEGKIAEGAKKMHEARELLAEAEHLLRK
B32: design_605_6ebdab39-eaab-4492-afcb-164e20c3b25e_883_dldesign_0_cycle1_af2pred (protein)
chain: DAEIQAILEQAKKALKAAKESLEKGKKYEEEGKKNLAEAYYEHAIHNAEQAIKLAEQNIAAGGKPEEAQKIKDEAKKVKEEAKG
B33: design_605_6ebdab39-eaab-4492-afcb-164e20c3b25e_1884_dldesign_0_cycle1_af2pred (protein)
chain: NKKKEEAAKLAKESLAKAKEIADYAVANKDTINKAEATALATEAASYAAEALGYAAFAGKEEYEKMKKEFKEIREKMKAVLDAI
B34: design_605_6ebdab39-eaab-4492-afcb-164e20c3b25e_2299_dldesign_0_cycle1_af2pred (protein)
chain: ELEELKKKHEAYEEYLKAIAYYEQSKLSKSLAEEAKQKAAEHINKANKLLGKEELSLEEAVKEAEKLDENASEIVKKLVETKKKIEEL
B35: design_605_6ebdab39-eaab-4492-afcb-164e20c3b25e_1042_dldesign_0_cycle1_af2pred (protein)
chain: ELEKLAKKAEDAAAVLKNSKARAHALSAALQLEAGNKELAKKSATAAAAVLDANPDITPEEEKARDALKEIADWLA
B36: design_605_6ebdab39-eaab-4492-afcb-164e20c3b25e_904_dldesign_0_cycle1_af2pred (protein)
chain: AEAEKKAKEGKEKMEAGKKKLAEAKKTGSAELAKEAAKLFKEAGKLFAAVPEQQANAAEAAKLAHEAYELAAEARAK
B37: design_605_6ebdab39-eaab-4492-afcb-164e20c3b25e_1926_dldesign_0_cycle1_af2pred (protein)
chain: SPAEERRAKATAYAARVAKEDPEFALELIREAAKADPETATEVVKAMTEAATKAAAEVDPEKAKELKEKGEAILKEVEKA
B38: design_605_6ebdab39-eaab-4492-afcb-164e20c3b25e_1026_dldesign_0_cycle1_af2pred (protein)
chain: AEKEETEEKAKEVLKKAEEAAEKILKKDPKKAQEVYRIIFLGESKRLAGDYEEALKLYEEALKKAEELNKEL

The binders below were run against VTCN1, Q7Z7D3.
Sequence of VTCN1, Q7Z7D3 (Q7Z7D3 whole entry): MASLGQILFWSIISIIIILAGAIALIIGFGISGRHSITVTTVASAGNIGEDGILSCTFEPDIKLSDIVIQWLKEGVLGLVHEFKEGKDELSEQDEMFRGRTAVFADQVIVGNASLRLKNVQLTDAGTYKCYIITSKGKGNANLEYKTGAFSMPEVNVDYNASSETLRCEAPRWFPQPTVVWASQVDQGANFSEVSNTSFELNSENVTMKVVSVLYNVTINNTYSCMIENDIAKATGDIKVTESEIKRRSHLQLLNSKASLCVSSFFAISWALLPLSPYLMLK

Binding in a display sort, inactive:
B1 not found
B2 not found
B3 not found
B4 not found
B5 not found
B6 not found
B7 not found
B8 not found
B9 not found
B10 not found
B11 not found
B12 not found
B13 not found
B14 not found
B15 not found
B16 not found
B17 not found
B18 not found
B19 not found
B20 not found
B21 not found
B22 not found
B23 not found
B24 not found
B25 not found
B26 not found
B27 not found
B28 not found
B29 not found
B30 not found
B31 not found
B32 not found
B33 not found
B34 not found
B35 not found
B36 not found
B37 not found
B38 not found
